Assay in all cases: NCI-60 one-dose screen, 48 h (100 = growth as untreated, 0 = no growth, -100 = all killed)
One assay relates to HT29 colon. Particulars: 10 µM unless noted.
The subject of a further assay is SNB-75 CNS. As to conditions: 10 µM unless noted.
Another assay concerns SNB-19 CNS. As to conditions: 10 µM unless noted.
A further assay concerns U251 CNS. As to conditions: 10 µM unless noted.
The test system of another assay is PC-3 prostate. As to conditions: 10 µM unless noted.
For the next assay, the system named is SK-MEL-5 melanoma. As to conditions: 10 µM unless noted.
A further assay concerns UACC-62 melanoma. As to conditions: 10 µM unless noted.
The test system of a further assay is LOX IMVI melanoma. Particulars: 10 µM unless noted.
The next assay concerns SK-MEL-28 melanoma. Particulars: 10 µM.
A further assay concerns SK-MEL-2 melanoma. Particulars: 10 µM unless noted.
A further assay has as its system EKVX NSCLC. As to conditions: 10 µM unless noted.
In a further assay the test system is SN12C renal. Particulars: 10 µM unless noted.
Another assay relates to UO-31 renal. As to conditions: 10 µM unless noted.
The next assay relates to TK-10 renal. As to conditions: 10 µM unless noted.
The subject of the next assay is ACHN renal. Particulars: 10 µM unless noted.
The subject of another assay is CAKI-1 renal. Particulars: 10 µM unless noted.
Another assay has as its system A498 renal. As to conditions: 10 µM unless noted.
In a further assay the test system is CCRF-CEM leukemia. As to conditions: 10 µM unless noted.
In another assay the test system is MOLT-4 leukemia. As to conditions: 10 µM unless noted.
Another assay relates to SR leukemia. As to conditions: 10 µM unless noted.

Compounds without any hit were thinned out: in the full panel of roughly 83,000, 20% have a hit.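 Compound tested at a single concentration for 48 hours in 96-well plates; a percent growth value below 10 was scored as active.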 Unmarked numbers belong to inactive results. Active and inactive are the calls of the source.

`C=C1C(=O)O[C@H]2[C@H]1CC/C(COC(=O)/C=C\C(=O)O)=C\CC[C@@]1(C)O[C@@H]21`: the growth in the assay with HT29 colon is 108%; with SNB-75 CNS it was 79.4%; with SNB-19 CNS, 98.8%; with U251 CNS it was 108%; in the assay on PC-3 prostate it was 102%; in the assay on SK-MEL-5 melanoma, 102%. For the same compound, the growth with UACC-62 melanoma was 98%; in the assay with LOX IMVI melanoma it was 99.4%; in the assay on SK-MEL-28 melanoma it was 98.8%; with SK-MEL-2 melanoma, 112%; with EKVX NSCLC, 102%; in the assay with SN12C renal, 99.1%. The growth is 85.2% in the assay on UO-31 renal; 106% in the assay on TK-10 renal; 98% in the assay with ACHN renal; 100% with CAKI-1 renal; 93.5% with A498 renal; 107% with CCRF-CEM leukemia. For the same compound, the growth was 110% in the assay with MOLT-4 leukemia and 114% in the assay with SR leukemia.

`O=c1c(-c2nc3ccccc3[nH]2)cc2ccccc2n1Cc1cn(Cc2ccc(F)cc2)nn1`: the growth was 2.52% (active) in the assay with HT29 colon; -19.2% (active) in the assay on SNB-75 CNS; 21.8% in the assay on SNB-19 CNS; 14.2% in the assay with U251 CNS; 22% in the assay on PC-3 prostate; 6.69% (active) with SK-MEL-5 melanoma. For the same compound, the growth with UACC-62 melanoma was 17.2%; with LOX IMVI melanoma it was 12.8%; with SK-MEL-28 melanoma it was 45.1%; in the assay on SK-MEL-2 melanoma, 36%; in the assay on EKVX NSCLC, 31.4%; in the assay with SN12C renal, 14.2%. The growth is -18.9% (active) in the assay with UO-31 renal; 21.7% in the assay on TK-10 renal; 15% with ACHN renal; 32.9% in the assay with CAKI-1 renal; -14.5% (active) with A498 renal; 23.4% in the assay on CCRF-CEM leukemia. The growth in the assay on MOLT-4 leukemia is 19.9%; in the assay on SR leukemia, 30.2%.

As for `CN1CCN(Cc2ccc(C(=O)Nc3cncc(C#Cc4cnc(N)c5ccccc45)c3)cc2C(F)(F)F)CC1`, the growth in the assay on HT29 colon was -53.2% (active); with SNB-75 CNS it was -96.4% (active); with SNB-19 CNS it was -47.5% (active); in the assay on U251 CNS it was -70.5% (active); in the assay with PC-3 prostate it was -18.8% (active); in the assay on SK-MEL-5 melanoma, -94.6% (active). In addition, the growth with UACC-62 melanoma was 42.7%; in the assay on LOX IMVI melanoma, -92.4% (active); with SK-MEL-28 melanoma it was -85.5% (active); in the assay with SK-MEL-2 melanoma, -53.9% (active); in the assay on EKVX NSCLC, -8.85% (active); in the assay with SN12C renal, -81.7% (active). The growth in the assay with UO-31 renal was -90.7% (active); in the assay on TK-10 renal, -70.1% (active); in the assay on ACHN renal, -76.1% (active); in the assay on CAKI-1 renal it was -91.4% (active); in the assay on A498 renal, -62.9% (active); in the assay with CCRF-CEM leukemia, 0.702% (active). Further, the growth in the assay on MOLT-4 leukemia is -30% (active).

Consider `CC(=O)c1ccc2oc(=O)n(Cc3ccc(C#N)cc3)c(=O)c2c1`, for which the growth in the assay with HT29 colon was 112%; with SNB-75 CNS, 87.3%; in the assay with SNB-19 CNS it was 104%; in the assay on U251 CNS, 105%; in the assay with PC-3 prostate it was 97.5%; in the assay with SK-MEL-5 melanoma it was 105%. For the same compound, the growth with UACC-62 melanoma is 97.9%; in the assay with LOX IMVI melanoma it was 97.8%; with SK-MEL-28 melanoma, 104%; in the assay with SK-MEL-2 melanoma it was 101%; with EKVX NSCLC it was 101%; in the assay on SN12C renal, 99.3%. The growth is 85.6% in the assay with UO-31 renal; 103% with TK-10 renal; 104% in the assay with ACHN renal; 94.6% with CAKI-1 renal; 91.1% in the assay on A498 renal; 106% with CCRF-CEM leukemia. For the same compound, the values for the growth in the assay on MOLT-4 leukemia and with SR leukemia were 107% and 109%, respectively.

As to `O=C(Nc1ccc(Cl)cc1F)c1cc(F)ccc1O`, the growth is 10.3% with HT29 colon; -12.4% (active) with SNB-75 CNS; 22.8% in the assay with SNB-19 CNS; -4.4% (active) in the assay on U251 CNS; 3.1% (active) with PC-3 prostate; -84.4% (active) in the assay on SK-MEL-5 melanoma. The growth in the assay with UACC-62 melanoma is -7.35% (active); with LOX IMVI melanoma, 9.69% (active); with SK-MEL-28 melanoma it was 7.52% (active); in the assay on SK-MEL-2 melanoma it was -29.8% (active); in the assay on EKVX NSCLC it was 8.76% (active); with SN12C renal, 3.23% (active). The growth is 5.66% (active) with UO-31 renal; 14% with TK-10 renal; 3.61% (active) with ACHN renal; -14.3% (active) in the assay with CAKI-1 renal; -55.6% (active) in the assay with A498 renal; 8.63% (active) in the assay on CCRF-CEM leukemia. For the same compound, the growth in the assay on MOLT-4 leukemia was -13.3% (active).

For `CCOC(=O)c1sc(-c2ccc(OS(=O)(=O)c3ccc(Br)s3)c(C=O)c2)nc1C`, the growth in the assay with HT29 colon is -17.9% (active); with SNB-75 CNS, -5.48% (active); in the assay on SNB-19 CNS it was 14.4%; in the assay on U251 CNS it was -4.79% (active); in the assay on PC-3 prostate, 20.1%; in the assay on SK-MEL-5 melanoma, -92.6% (active). Also, the growth in the assay on UACC-62 melanoma was 12.3%; in the assay on LOX IMVI melanoma it was -54.5% (active); with SK-MEL-28 melanoma, 55%; with SK-MEL-2 melanoma it was 11.3%; with EKVX NSCLC, 85.6%; with SN12C renal it was 4.77% (active). Also, the growth is -0.882% (active) in the assay on UO-31 renal; -1.6% (active) in the assay with TK-10 renal; 7.37% (active) in the assay with ACHN renal; 3.48% (active) in the assay with CAKI-1 renal; 65.3% with A498 renal; 8.75% (active) in the assay with CCRF-CEM leukemia. The growth in the assay on MOLT-4 leukemia is 9.25% (active); with SR leukemia, 13.9%.

As for `Nc1ccccc1-c1ccc(-c2ccc(Cl)cc2)c2c1[nH]c1ccccc12`, the growth is 67.4% in the assay on HT29 colon; 83% in the assay on SNB-75 CNS; 81.8% in the assay on SNB-19 CNS; 70.6% in the assay on U251 CNS; 14.1% in the assay with PC-3 prostate; 86.9% in the assay with SK-MEL-5 melanoma. Further, the growth in the assay on UACC-62 melanoma is 60.3%; with LOX IMVI melanoma, 72.5%; with SK-MEL-28 melanoma, 97.1%; with SK-MEL-2 melanoma, 79.6%; with EKVX NSCLC, 70.6%; in the assay on SN12C renal, 66.5%. Besides, the growth was 26.1% with UO-31 renal; 84% in the assay on TK-10 renal; 75.2% in the assay on ACHN renal; 50% with CAKI-1 renal; 72.4% in the assay on A498 renal; 37.4% in the assay on CCRF-CEM leukemia. In addition, the growth in the assay on MOLT-4 leukemia is 25.8%; with SR leukemia, 53.6%.

Consider `CCOC(=O)c1c(C=O)nc2ccccc2c1/C=C/c1ccc(Cl)cc1`, for which the growth was 112% in the assay on HT29 colon; 79.7% with SNB-75 CNS; 92.8% with SNB-19 CNS; 92.6% in the assay on U251 CNS; 91.4% in the assay with PC-3 prostate; 83.1% with SK-MEL-5 melanoma. For the same compound, the growth in the assay with UACC-62 melanoma is 102%; in the assay on LOX IMVI melanoma it was 96.9%; in the assay with SK-MEL-28 melanoma, 103%; in the assay with SK-MEL-2 melanoma it was 105%; in the assay with EKVX NSCLC, 81.6%; in the assay with SN12C renal, 96.7%. In addition, the growth in the assay on UO-31 renal is 72.7%; in the assay with TK-10 renal it was 122%; with ACHN renal it was 89.1%; in the assay with CAKI-1 renal it was 89.6%; in the assay with A498 renal, 103%; with CCRF-CEM leukemia, 76.6%. The growth with MOLT-4 leukemia is 78.9%.
